Inconclusive results are not listed. Activity calls are given as the source filed them. Rule for the calls: active = hit-call score of the fitted dose curve at least 0.9, where 1 is the maximum; inconclusive = response in the unintended direction; inactive = score below 0.9.
Target: human Esterase Plasma (ES), BCHE (gene 590) (UniProt P06276)
Experiment: NVS_ENZ_hES: NovaScreen (NVS) Enzymatic Assay for human Esterase Plasma (ES) (AID 2283157)
Summary of the method: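 Chemicals were added to plasma-extracted human enzyme in a cell-free format, and activity was read colorimetrically after 0.25 hour. Activity loss was referenced to DMSO; concentration-response top dose was 50 uM.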

Chain of human Esterase Plasma (ES), BCHE (gene 590) (P06276 whole entry, looked up): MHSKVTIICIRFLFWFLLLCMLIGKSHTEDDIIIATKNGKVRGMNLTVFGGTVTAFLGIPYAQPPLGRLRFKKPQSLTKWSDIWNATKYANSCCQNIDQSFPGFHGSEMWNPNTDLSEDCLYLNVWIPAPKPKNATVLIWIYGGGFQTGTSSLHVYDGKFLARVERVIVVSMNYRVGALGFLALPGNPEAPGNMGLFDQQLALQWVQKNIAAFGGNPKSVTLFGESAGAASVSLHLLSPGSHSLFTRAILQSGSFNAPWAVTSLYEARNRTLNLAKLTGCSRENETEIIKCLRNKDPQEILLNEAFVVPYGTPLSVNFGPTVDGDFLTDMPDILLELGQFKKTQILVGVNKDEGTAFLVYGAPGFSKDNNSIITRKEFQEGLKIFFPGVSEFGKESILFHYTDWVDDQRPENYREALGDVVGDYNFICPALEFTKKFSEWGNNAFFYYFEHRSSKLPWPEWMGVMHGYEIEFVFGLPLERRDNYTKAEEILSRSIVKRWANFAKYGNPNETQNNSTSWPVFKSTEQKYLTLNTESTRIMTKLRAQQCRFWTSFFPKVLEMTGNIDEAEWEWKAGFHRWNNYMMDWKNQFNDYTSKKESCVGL

Row | SMILES | outcome | AC50
1 | Nc1nc(N)c2nc(CNc3ccc(C(=O)N[C@@H](CCC(=O)O)C(=O)O)cc3)cnc2n1 | inactive | 
2 | CCCCC(CC)COC(=O)CC(C(=O)OCC(CC)CCCC)S(=O)(=O)O (stereo unspecified) | inactive | 
3 | CCOC(=O)C(C)(C)Oc1ccc(Cl)cc1 | inactive | 
4 | CN1CCN(Cc2cc(-c3ccc4[nH]c(=O)oc4c3)co2)[C@@H](c2ccc(F)cc2)C1 |  | 9.48 µM (active)
5 | Cc1cccc([N+](=O)[O-])c1C | inactive | 
6 | FC(F)(F)C(F)(F)C(F)(F)C(F)(F)C(F)(F)C(F)(F)CCI | inactive | 
